# Test results as given in PubChem BioAssay (Tox21).
# Records with an inconclusive call do not appear. Where a call stands in place of a potency, no number is given. More than one record can exist for a structure, and the calls need not agree. Activity calls are given as the source filed them. Unless noted, the call rests on the fitted dose curve; in most records, active means well fitted curve in the direction sought with a large enough effect in the repeat runs; inconclusive means weak or mixed curves; inactive means no such curve, though single readings can be large; an effect the other way counts as inactive or inconclusive.
# Experiments:
# [1] = qHTS assay to identify small molecule HDAC inhibitors (AID 1259364);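 further: wild-type HCT-116 cells with endogenous class I/II HDAC activity; top concentration of the series differs between compounds; nearly all actives have a fitted effect of over 45% in size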
# How it was run: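 HCT-116 (wild type), 1,500 cells/well, overnight; compound 2 hr 37C 5% CO2; HDAC-Glo I/II reagent 30 min RT; luminescence readout.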
# [2] = qHTS assay to identify small molecule HDAC inhibitors - cell viability counter screen (AID 1259365); further: series mostly up to about 92 µM; nearly all actives have a fitted effect of over 50% in size
# How it was run: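 Counter screen in wild-type HCT-116 cells: compounds dissolved in DMSO are pin-transferred onto overnight-plated cells and left 2hr at 37C. ATP-based CellTiter-Glo luminescence then measures viable cells.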
# [3] = qHTS assay to identify small molecule antagonists of the sonic hedgehog signaling (Shh) pathway - cell viability counter screen (AID 1259367); further: nearly all actives have a fitted effect of over 55% in size
# How it was run: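 Fluorescence read-out (CellTiter-Fluor, 1 hr at 37C) taken after 23 hr compound treatment of 3T3 Gli1-Luc cells stimulated with conditioned medium. Cells were seeded at 2,000 per well and pre-incubated 4 hr.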
# [4] = qHTS assay to identify small molecule agonists of the sonic hedgehog signaling (Shh) pathway (AID 1259368; calls by dose curve;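 further: NIH/3T3-derived 3T3Gli1-Luc cells carrying a stable Gli1-driven firefly luciferase reporter; series mostly up to about 92 µM; nearly all actives have a fitted effect of over 15% in size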)
# How it was run: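 Read-out: firefly luciferase luminescence from a Gli1 response element reporter stably integrated in NIH/3T3-derived 3T3Gli1-Luc cells, measured 30 min at room temperature after reagent addition. Compound exposure lasted 24 hr at 37 C, 5% CO2.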
# [5] = qHTS assay to identify small molecule antagonists of the sonic hedgehog signaling (Shh) pathway (AID 1259369; calls by dose curve; further: nearly all actives have a fitted effect of over 45% in size; further: potency means the concentration at half of the fitted maximal effect)
# How it was run: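 Luminescence readout: firefly Luc under Gli1 response element in 3T3Gli1-Luc cells (NIH/3T3 clone). Antagonist mode, stimulation by conditioned medium; compound exposure 24hr at 37 C, 5% CO2.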
# [6] = qHTS assay to identify small molecule agonists of the androgen receptor (AR) signaling pathway in the presence of an antagonist - cell viability counter screen (AID 1259379);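 further: MDA-kb2 human breast cancer cells carrying an MMTV luciferase reporter; series mostly up to about 92 µM; nearly all actives have a fitted effect of over 25% in size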
# How it was run: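 Viability counter screen: CellTiter-Fluor fluorescence, measured in the same wells as the luciferase read-out. MDA-kb2 cells, 3,000/well, with nilutamide at 3.0uM final and compounds at 15 concentrations, 16 hr at 37C, 0% CO2.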
# [7] = qHTS assay to identify small molecule antagonists of the estrogen receptor beta (ER-beta) signaling pathway - cell viability counter screen (AID 1259382); further: series mostly up to about 92 µM; nearly all actives have a fitted effect of over 55% in size
# How it was run: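 Luminescent ATP read-out (CellTiter-Glo, 30 min, RT) taken in the same wells as the bla reporter assay. HEK293T ER-beta-UAS-bla cells in 2% charcoal-stripped FBS were exposed to compounds with 1nM E2 for 16 hr at 37C.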
# [8] = qHTS assay to identify small molecule agonists or antagonists of the thyroid stimulating hormone receptor (TSHR) signaling pathway - wild type cell line counter screen (AID 1259384; calls by dose curve)
# How it was run: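 Wild-type Hek293 cells, 800/well, 18 h at 37C, then compound with Ro20-1724 for 30 min RT. cAMP by HTRF (cAMP-d2/anti-cAMP cryptate), 1 h RT, fluorescence read. 15 concentrations, triplicates.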
# [9] = molecular target: Thyrotropin receptor (Homo sapiens) (UniProt P16473); experiment: qHTS assay to identify small molecule antagonists of the thyroid stimulating hormone receptor (TSHR) signaling pathway (AID 1259385; calls by dose curve; further: nearly all actives have a fitted effect of over 20% in size; further: potency means the concentration at half of the fitted maximal effect)
# How it was run: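 TSHR-HEK293 cells (800/well) plated 18 h, then compounds with Ro20-1724 and TSH at 1.5 ng/mL final, 30 min at room temperature. cAMP quantified by HTRF (cAMP-d2/anti-cAMP-cryptate, 1 h); 15 concentrations in triplicate.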
# [10] = qHTS assay to identify small molecule agonists of the estrogen receptor alpha (ER-alpha) signaling pathway in the presence of an antagonist - cell viability counter screen (AID 1259386);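 further: series mostly up to about 92 µM; cells exposed to compounds for 22 h at 37 °C before the viability read; nearly all actives have a fitted effect of over 30% in size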
# How it was run: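 Read-out: CellTiter-Fluor fluorescence after 1hr reagent incubation, measured in the same wells as the luciferase readout. VM7Luc4E2 cells were exposed to 15 compound concentrations with 10.0nM ICI-182,780 for 22hr at 37C.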
# [11] = molecular target: Progesterone receptor (Homo sapiens) (UniProt P06401); experiment: qHTS assay to identify small molecule agonists of the progesterone receptor (PR) signaling pathway (AID 1346784; calls by dose curve; further: nearly all actives have a fitted effect of over 30% in size)
# How it was run: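 Cells (PR-UAS-bla HEK 293T, GripTite) were plated in assay medium containing 2% charcoal-stripped FBS and incubated 6 hr. Test compounds in DMSO were added for 16 hr at 37C. FRET substrate was then loaded for 2 hr at room temperature before fluorescence reading.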
# [12] = molecular target: Progesterone receptor (Homo sapiens) (UniProt P06401); experiment: qHTS assay to identify small molecule antagonists of the progesterone receptor (PR) signaling pathway (AID 1346795; active means well fitted inhibition curve with a large enough effect in the signal ratio in the repeat runs, not every such curve was filed as active; the % refers to the signal ratio; further: potency means the concentration at half of the fitted maximal effect)
# How it was run: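 Antagonist mode: compounds tested against 1 nM (final) promegestone stimulation in HEK293T cells expressing PR-UAS-bla reporter, 16 hr at 37C, 5% CO2; beta-lactamase activity detected via B/G FRET substrate after 2 hr at room temperature.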
# [13] = qHTS assay to identify small molecule phospholipidosis (PLD) inducers (AID 1259344; active means well fitted curve in the direction sought with a large enough effect; an effect the other way counts as inactive or inconclusive)
# How it was run: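 Read-out is LipidTOX Red fluorescence (ex 595/em 615) imaged in HepG2 cells after 24 h compound exposure at 37 C, with Hoechst nuclear counterstain (ex 352/em 461) allowing per-cell normalisation.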
# [14] = qHTS assay to identify small molecule agonists of the sonic hedgehog signaling (Shh) pathway - cell viability counter screen (AID 1259366); further: nearly all actives have a fitted effect of over 50% in size
# How it was run: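 Cells are plated at 2,000 per well and left 4hr at 37C, 5% CO2 before compound addition. After 23hr of treatment, CellTiter-Fluor reagent is added for 1hr at 37C and fluorescence is measured.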
# [15] = qHTS assay to identify small molecule agonists of the estrogen receptor beta (ER-beta) signaling pathway - cell viability counter screen (AID 1259380); further: nearly all actives have a fitted effect of over 30% in size; further: potency means the concentration at half of the fitted maximal effect
# How it was run: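 Luminescence read-out (CellTiter-Glo, 30 min, room temp) taken in the same wells as the beta-lactamase reporter assay; ER-beta-UAS-bla HEK293T cells exposed to DMSO-dissolved compounds for 16 hr at 37C in 2% charcoal-stripped FBS medium.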
# [16] = molecular target: Estrogen receptor beta (Homo sapiens) (UniProt Q92731); experiment: qHTS assay to identify small molecule agonists of the estrogen receptor beta (ER-beta) signaling pathway (AID 1259377; active means well fitted activation curve with a large enough effect in the signal ratio in the repeat runs, not every such curve was filed as active; the % refers to the signal ratio)
# How it was run: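 Agonist mode cell assay in GripTite HEK293T cells expressing an ER-beta fusion that drives beta-lactamase from an Upstream Activator Sequence; 16 hr compound exposure at 37C, then 2 h LiveBLAzer B/G FRET substrate at room temperature, fluorescence read-out.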
# [17] = molecular target: Estrogen receptor beta (Homo sapiens) (UniProt Q92731); experiment: qHTS assay to identify small molecule antagonists of the estrogen receptor beta (ER-beta) signaling pathway (AID 1259378; active means well fitted inhibition curve with a large enough effect in the signal ratio in the repeat runs, not every such curve was filed as active; the % refers to the signal ratio)
# How it was run: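 ER-beta-UAS-bla HEK293T cells in 2% charcoal-stripped FBS medium treated with compound plus 1nM final 17-beta-estradiol for 16 hr at 37C. Beta-lactamase reporter read by FRET substrate fluorescence after 2 hours at room temperature.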
# [18] = molecular target: Androgen receptor (Homo sapiens) (UniProt P10275); experiment: qHTS assay to identify small molecule agonists of the androgen receptor (AR) signaling pathway in the presence of an antagonist (AID 1259381; calls by dose curve; further: nearly all actives have a fitted effect of over 15% in size)
# How it was run: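 Luciferase read-out (ONE-Glo, 30min room temperature) in MDA-kb2 MMTV-reporter cells; agonist mode run in presence of AR antagonist nilutamide, 3.0uM final. Compounds tested as 15-point series, 16hr exposure at 37C, 0% CO2.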
# [19] = molecular target: Estrogen receptor (Homo sapiens) (UniProt P03372); experiment: qHTS assay to identify small molecule agonists of the estrogen receptor alpha (ER-alpha) signaling pathway in the presence of an antagonist (AID 1259383; calls by dose curve; further: top concentration of the series differs between compounds; nearly all actives have a fitted effect of over 15% in size)
# How it was run: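 Luciferase luminescence (ONE-Glo, 30min at room temperature) measured in VM7Luc4E2 cells after 22hr compound exposure at 15 concentrations, with 10.0nM ICI-182,780 final present; cells express endogenous ER-alpha and carry four EREs upstream of luciferase.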
# Chain of Thyrotropin receptor (Homo sapiens) (P16473 whole entry, looked up): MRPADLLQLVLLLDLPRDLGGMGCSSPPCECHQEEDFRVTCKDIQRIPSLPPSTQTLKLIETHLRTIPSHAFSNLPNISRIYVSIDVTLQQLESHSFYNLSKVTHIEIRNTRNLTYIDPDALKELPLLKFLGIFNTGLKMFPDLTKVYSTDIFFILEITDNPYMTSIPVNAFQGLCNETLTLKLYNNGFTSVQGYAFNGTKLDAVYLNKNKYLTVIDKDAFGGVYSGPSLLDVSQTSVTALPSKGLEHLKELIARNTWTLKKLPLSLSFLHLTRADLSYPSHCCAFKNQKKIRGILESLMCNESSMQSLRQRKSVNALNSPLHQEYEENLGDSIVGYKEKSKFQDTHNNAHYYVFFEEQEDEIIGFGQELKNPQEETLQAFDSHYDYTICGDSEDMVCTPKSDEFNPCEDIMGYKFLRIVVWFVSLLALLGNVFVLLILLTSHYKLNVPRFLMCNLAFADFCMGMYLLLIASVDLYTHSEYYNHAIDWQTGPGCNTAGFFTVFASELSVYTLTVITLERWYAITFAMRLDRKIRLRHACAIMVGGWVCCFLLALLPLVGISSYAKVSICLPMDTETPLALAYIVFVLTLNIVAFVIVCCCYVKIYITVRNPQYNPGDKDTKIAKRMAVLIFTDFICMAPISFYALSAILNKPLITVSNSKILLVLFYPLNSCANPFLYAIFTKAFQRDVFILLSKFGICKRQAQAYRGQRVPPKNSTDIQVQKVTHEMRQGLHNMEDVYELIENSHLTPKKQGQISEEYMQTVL
# Chain of Estrogen receptor (Homo sapiens) (P03372 whole entry, looked up): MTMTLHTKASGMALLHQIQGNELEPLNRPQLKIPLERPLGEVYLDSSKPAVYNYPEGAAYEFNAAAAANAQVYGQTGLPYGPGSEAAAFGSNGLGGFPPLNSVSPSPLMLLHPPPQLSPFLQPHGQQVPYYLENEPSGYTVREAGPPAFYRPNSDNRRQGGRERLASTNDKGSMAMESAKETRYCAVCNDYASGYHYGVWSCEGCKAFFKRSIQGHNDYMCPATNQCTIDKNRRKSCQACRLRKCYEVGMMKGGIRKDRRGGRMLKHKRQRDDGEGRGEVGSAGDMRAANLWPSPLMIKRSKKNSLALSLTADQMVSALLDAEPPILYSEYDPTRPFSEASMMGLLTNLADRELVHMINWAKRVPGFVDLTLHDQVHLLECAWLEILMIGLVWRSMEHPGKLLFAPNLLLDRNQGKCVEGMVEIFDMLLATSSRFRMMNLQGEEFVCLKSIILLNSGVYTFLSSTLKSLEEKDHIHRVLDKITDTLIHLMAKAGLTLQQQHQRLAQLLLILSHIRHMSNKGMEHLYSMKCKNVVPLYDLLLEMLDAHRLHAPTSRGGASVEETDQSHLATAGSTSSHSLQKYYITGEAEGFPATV
# Chain of Androgen receptor (Homo sapiens) (P10275 whole entry, looked up): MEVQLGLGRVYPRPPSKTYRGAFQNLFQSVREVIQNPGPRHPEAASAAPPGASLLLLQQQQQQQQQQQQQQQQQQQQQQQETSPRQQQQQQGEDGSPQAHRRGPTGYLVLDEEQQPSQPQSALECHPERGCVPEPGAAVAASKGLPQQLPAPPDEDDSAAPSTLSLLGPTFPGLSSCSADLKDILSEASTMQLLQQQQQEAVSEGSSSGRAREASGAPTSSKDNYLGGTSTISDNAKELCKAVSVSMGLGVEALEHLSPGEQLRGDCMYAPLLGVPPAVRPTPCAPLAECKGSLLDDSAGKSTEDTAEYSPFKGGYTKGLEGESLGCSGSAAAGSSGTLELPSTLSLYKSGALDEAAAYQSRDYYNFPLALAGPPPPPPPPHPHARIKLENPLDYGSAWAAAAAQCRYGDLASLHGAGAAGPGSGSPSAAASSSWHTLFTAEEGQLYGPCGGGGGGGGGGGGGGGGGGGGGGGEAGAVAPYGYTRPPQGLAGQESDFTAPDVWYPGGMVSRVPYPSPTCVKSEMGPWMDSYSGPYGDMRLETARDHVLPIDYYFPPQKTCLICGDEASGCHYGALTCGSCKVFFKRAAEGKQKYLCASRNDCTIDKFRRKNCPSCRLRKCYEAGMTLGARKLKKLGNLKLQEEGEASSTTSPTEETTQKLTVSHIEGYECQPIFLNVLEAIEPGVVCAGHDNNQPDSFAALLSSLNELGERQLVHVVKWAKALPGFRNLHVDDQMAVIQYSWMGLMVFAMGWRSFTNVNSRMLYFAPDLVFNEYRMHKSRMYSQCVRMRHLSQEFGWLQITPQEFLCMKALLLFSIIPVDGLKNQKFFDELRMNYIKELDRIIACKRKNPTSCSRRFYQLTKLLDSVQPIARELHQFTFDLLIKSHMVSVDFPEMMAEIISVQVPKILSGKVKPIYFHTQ
# Chain of Estrogen receptor beta (Homo sapiens) (Q92731 whole entry, looked up, the tested form may be a part): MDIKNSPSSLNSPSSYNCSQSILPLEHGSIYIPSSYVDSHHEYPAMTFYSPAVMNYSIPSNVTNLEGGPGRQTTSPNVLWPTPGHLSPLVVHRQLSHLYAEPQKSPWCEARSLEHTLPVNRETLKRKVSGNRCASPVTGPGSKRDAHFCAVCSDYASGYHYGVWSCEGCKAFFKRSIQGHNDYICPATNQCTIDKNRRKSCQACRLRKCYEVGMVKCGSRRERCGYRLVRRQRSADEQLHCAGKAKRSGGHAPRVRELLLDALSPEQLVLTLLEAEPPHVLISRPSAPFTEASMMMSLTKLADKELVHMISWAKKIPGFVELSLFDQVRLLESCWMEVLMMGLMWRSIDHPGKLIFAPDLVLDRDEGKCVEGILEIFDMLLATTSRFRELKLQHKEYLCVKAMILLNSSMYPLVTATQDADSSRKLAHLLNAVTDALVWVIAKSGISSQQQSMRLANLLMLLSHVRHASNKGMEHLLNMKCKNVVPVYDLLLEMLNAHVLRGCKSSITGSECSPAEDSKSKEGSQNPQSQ
# Chain of Progesterone receptor (Homo sapiens) (P06401 whole entry, looked up): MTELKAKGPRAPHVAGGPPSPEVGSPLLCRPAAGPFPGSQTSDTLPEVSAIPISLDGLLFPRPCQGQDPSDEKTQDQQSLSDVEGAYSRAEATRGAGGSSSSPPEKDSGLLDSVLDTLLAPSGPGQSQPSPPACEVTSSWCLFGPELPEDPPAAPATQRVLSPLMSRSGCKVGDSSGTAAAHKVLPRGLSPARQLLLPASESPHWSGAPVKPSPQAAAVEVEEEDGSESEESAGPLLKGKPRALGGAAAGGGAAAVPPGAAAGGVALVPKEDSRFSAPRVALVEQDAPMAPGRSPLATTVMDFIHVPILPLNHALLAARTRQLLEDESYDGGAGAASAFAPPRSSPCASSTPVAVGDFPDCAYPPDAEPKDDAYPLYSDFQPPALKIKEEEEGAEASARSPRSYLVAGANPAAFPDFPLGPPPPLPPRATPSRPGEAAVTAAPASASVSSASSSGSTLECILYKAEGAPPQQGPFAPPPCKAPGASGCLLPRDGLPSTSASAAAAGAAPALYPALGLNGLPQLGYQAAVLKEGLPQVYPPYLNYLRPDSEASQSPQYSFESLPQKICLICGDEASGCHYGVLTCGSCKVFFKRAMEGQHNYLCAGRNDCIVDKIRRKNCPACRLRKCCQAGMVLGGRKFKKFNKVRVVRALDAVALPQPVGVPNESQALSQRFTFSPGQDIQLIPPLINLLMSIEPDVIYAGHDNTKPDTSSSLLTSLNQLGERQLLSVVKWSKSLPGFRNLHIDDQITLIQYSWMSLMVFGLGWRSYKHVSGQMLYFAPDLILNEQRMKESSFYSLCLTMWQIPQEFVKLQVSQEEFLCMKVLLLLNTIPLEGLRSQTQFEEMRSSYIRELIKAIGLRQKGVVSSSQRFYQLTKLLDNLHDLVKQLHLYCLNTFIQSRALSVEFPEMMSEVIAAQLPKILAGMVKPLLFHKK
Structure (SMILES),Potency [1],outcome [2],Potency [3],outcome [4],Potency [5],outcome [6],Potency [7],outcome [8],Potency [9],outcome [10],outcome [11],Potency [12],outcome [13],Potency [14],Potency [15],Potency [16],outcome [17],outcome [18],Potency [19]
c1ccc2c(c1)Oc1ccccc1O2,inactive,inactive,inactive,inactive,inactive,inactive,inactive,inactive,inactive,inactive,inactive,inactive,,,,,,,
CN1C(=O)CN=C(c2ccccc2)c2cc(Cl)ccc21,,inactive,inactive,inactive,4.39 µM (active),inactive,inactive,inactive,inactive,inactive,inactive,,inactive,inactive,inactive,,,,
CCN(CC)CCO,inactive,inactive,inactive,inactive,inactive,inactive,inactive,inactive,inactive,inactive,inactive,inactive,,,inactive,inactive,inactive,,
CN(C)[C@@H]1C(=O)C(C(N)=O)=C(O)[C@@]2(O)C(=O)C3=C(O)c4c(O)cccc4[C@@](C)(O)[C@H]3C[C@@H]12,inactive,,inactive,,inactive,inactive,inactive,inactive,inactive,inactive,inactive,inactive,inactive,inactive,,inactive,inactive,,
CCCC1COC(Cn2cncn2)(c2ccc(Cl)cc2Cl)O1 (stereo not drawn),,inactive,inactive,,27.8 µM (active),,inactive,inactive,inactive,inactive,inactive,17.5 µM (active),,,61.1 µM (active),,,inactive,inactive
CC(NC(C)(C)C)C(=O)c1cccc(Cl)c1 (stereo not drawn),inactive,inactive,inactive,inactive,inactive,inactive,inactive,,,inactive,inactive,inactive,inactive,inactive,,,inactive,,
Nc1ccc(Oc2ccc(N)cc2)cc1,,,inactive,inactive,inactive,inactive,inactive,inactive,inactive,inactive,inactive,inactive,,inactive,,inactive,,,
CCC(C)(CC)c1cc(NC(=O)c2c(OC)cccc2OC)on1,,,inactive,,6.88 µM (active),inactive,inactive,,,inactive,inactive,,,inactive,,inactive,,,
CC(C)(Cl)Cl,inactive,,inactive,inactive,inactive,inactive,inactive,inactive,inactive,inactive,inactive,inactive,,inactive,,,,,
c1ccc2c(c1)oc1ccccc12,inactive,,inactive,,inactive,inactive,inactive,inactive,inactive,inactive,inactive,inactive,,inactive,,inactive,inactive,,
COC(=O)c1ccccc1N,inactive,,inactive,,inactive,inactive,inactive,inactive,inactive,inactive,inactive,inactive,,inactive,inactive,inactive,inactive,,
CCOP(=S)(OCC)SCCSCC,,,inactive,inactive,inactive,inactive,inactive,inactive,inactive,inactive,inactive,inactive,,inactive,inactive,inactive,inactive,,
CC1OC(C)OC(C)O1 (stereo not drawn),inactive,,inactive,inactive,inactive,inactive,inactive,,,inactive,inactive,inactive,inactive,,,inactive,inactive,,
O=S(=O)(c1ccc(Cl)cc1)c1cc(Cl)c(Cl)cc1Cl,inactive,,inactive,inactive,,inactive,inactive,inactive,61.1 µM (active),inactive,inactive,13.7 µM (active),,inactive,,inactive,inactive,,inactive
Nc1ccc(Cc2ccc(N)cc2)cc1,,inactive,inactive,inactive,inactive,inactive,inactive,inactive,inactive,inactive,inactive,inactive,,inactive,,,,,
COCCl,inactive,inactive,inactive,inactive,16 µM (active) and inactive,inactive,inactive,inactive,inactive,inactive,inactive,inactive,,inactive,inactive,inactive,inactive,inactive,
OC(O)C(Cl)(Cl)Cl,inactive,inactive,inactive,inactive,inactive,inactive,inactive,inactive,inactive,inactive,inactive,inactive,inactive,,inactive,inactive,inactive,,
Oc1ccccc1Cl,inactive,,inactive,,inactive,inactive,inactive,inactive,inactive,inactive,inactive,inactive,,,,,,,
Cc1cc(Cl)ccc1O,inactive,inactive,inactive,inactive,2.65 µM (active),inactive,inactive,inactive,inactive,inactive,inactive,inactive,,,inactive,inactive,inactive,,
